Results filed as inconclusive are left out. A call without a number means that no potency is given here. Calls of active or inactive are those of the source. Calls come from the whole dose curve; as a rule, active = well fitted curve in the direction sought with a large enough effect; inconclusive = small, poorly fitted or top-dose-only effect, or another doubt; inactive = no such curve, though single readings can be large; an effect the other way counts as inactive or inconclusive.
Target: Tyrosine-protein kinase Yes (Homo sapiens) (UniProt P07947)
Sequence (P07947 whole entry, looked up): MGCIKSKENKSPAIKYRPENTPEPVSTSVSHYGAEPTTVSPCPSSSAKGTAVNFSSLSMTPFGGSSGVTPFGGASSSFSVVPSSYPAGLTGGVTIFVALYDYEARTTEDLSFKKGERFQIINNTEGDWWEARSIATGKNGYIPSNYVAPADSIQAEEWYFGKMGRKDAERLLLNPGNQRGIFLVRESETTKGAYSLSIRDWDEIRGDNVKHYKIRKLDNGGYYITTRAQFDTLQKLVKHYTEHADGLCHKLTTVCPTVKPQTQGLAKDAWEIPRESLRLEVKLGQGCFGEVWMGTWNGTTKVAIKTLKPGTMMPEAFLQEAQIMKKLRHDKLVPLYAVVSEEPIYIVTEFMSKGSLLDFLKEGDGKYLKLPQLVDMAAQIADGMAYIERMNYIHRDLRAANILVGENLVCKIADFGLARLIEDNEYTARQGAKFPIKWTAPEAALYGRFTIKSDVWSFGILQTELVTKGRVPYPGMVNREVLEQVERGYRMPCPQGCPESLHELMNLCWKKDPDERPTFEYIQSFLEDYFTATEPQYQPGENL
Test: qHTS for small molecule inhibitors of Yes1 kinase: Primary Screen (AID 686947); note: nearly all actives have a fitted effect of over 60% in size; note: potency is the fitted concentration of half-maximal effect
Settings: Yes1 kinase biochemical qHTS inhibition; series mostly up to 76.9 µM
Procedure, shortened: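 ADP-Glo luminescence reports ADP formed by 4 nM Yes1 phosphorylating poly(E4Y) (0.3 mg/mL) with 0.1 mM ATP for 60 min at room temperature, following 20 min compound preincubation; normalised between DMSO wells with and without enzyme.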
With `CCOc1ccc(Cc2cc([C@@H]3O[C@H](CO)[C@@H](O)[C@H](O)[C@@H]3O)ccc2Cl)cc1` the Potency was “inactive”. For `CCN(c1ccccc1)c1cc(NC)[n+](C)c(C)n1`, the Potency was “inactive”. With `Cc1csc(NC(=O)c2sc3nc4c(c(C(F)(F)F)c3c2N)CCC4)n1` the Potency was “inactive”. In the case of `CCOC(=O)C1=C[C@@]2(CC)CCCN3CCc4c(n1c1ccccc41)[C@H]32`, the Potency is reported as “inactive”. With `COc1ccc(-c2ccc3c(N4CCOCC4)nc(N4C[C@@H](C)O[C@@H](C)C4)nc3n2)cc1CO` the Potency was “inactive”. For `Nc1nccc(-c2ccc3noc(-c4ccc(Cl)cc4)c3c2)n1`, the Potency was “inactive”. For `Cn1cc(-c2ccc3nnc(C(F)(F)c4ccc5ncccc5c4)n3n2)cn1`, the Potency was “inactive”. For `CN(C(=O)c1ccc(F)cc1C(F)(F)F)C1CCN(c2nnc(-c3ccnn3C)c3ccccc23)CC1`, the Potency was “inactive”. With `C[C@]1(c2nc3c(C(N)=O)cccc3[nH]2)CCCN1` the Potency was “inactive”. In the case of `OCCn1cc(-c2cnc3nnn(Cc4ccc5ncccc5c4)c3n2)cn1`, the Potency is reported as “inactive”. With `O=C(C1CC1)N1CC[C@@H](Cn2c(-c3ccc(-c4ccc5occc5c4)cc3)nc3cnccc32)C1` the Potency was “inactive”. With `COc1ccc(-c2c(-c3ccc(O)cc3O)n[nH]c2C)cc1` the Potency was 8.67 µM (active). In the case of `COc1nc(-c2ccc3c(c2)OCO3)n(-c2ccc(NC(=O)CSc3ccccc3)cc2)n1`, the Potency is reported as “inactive”. For `C[C@H](NC(=O)Cc1cc(F)cc(F)c1)C(=O)N[C@@H]1C(=O)N(C)c2ccccc2-c2ccccc21`, the Potency was “inactive”. With `COc1ccc(-c2oc3cc(OC)ccc3c2C(=O)c2ccc(C#N)cc2)cc1` the Potency was “inactive”. With `CC[C@@H](C)[C@H](NC(=O)[C@H](CC1CCCCC1)NC(=O)c1ccno1)C(=O)N1CCC2(CCc3ccccc32)CC1` the Potency was “inactive”.

Tested on: not listed separately
Test: qHTS for small molecule inhibitors of Yes1 kinase: Counter Assay (AID 686950);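 note: no kinase present so only ADP-Glo detection of a fixed ADP amount is tested; luminescence from ADP-Glo reporting ADP in a fixed ATP and ADP mixture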
Settings: series mostly up to 76.9 µM
Procedure, shortened: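 Measuring interference with ADP-Glo, the assay ran 60 min at room temperature on an ATP/ADP mix lacking enzyme. Values were normalized to ATP-plus-ADP (maximum) and ATP-only (minimum) DMSO controls.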
With `CCOc1ccc(Cc2cc([C@@H]3O[C@H](CO)[C@@H](O)[C@H](O)[C@@H]3O)ccc2Cl)cc1` the outcome was “inactive”. With `Cc1c(CCOc2ccc(C(=O)O)cc2)c2cc(Cl)ccc2n1C(c1ccccc1)c1ccccc1` the outcome was “inactive”. For `CCN(c1ccccc1)c1cc(NC)[n+](C)c(C)n1`, the outcome was “inactive”. With `Cc1csc(NC(=O)c2sc3nc4c(c(C(F)(F)F)c3c2N)CCC4)n1` the outcome was “inactive”. With `CCc1cc(Nc2nccc(-c3c(-c4ccc(OC)c(C(=O)Nc5c(F)cccc5F)c4)nc4ccccn34)n2)c(OC)cc1N1CCC(N2CCN(S(C)(=O)=O)CC2)CC1` the outcome was “inactive”. For `CCOC(=O)C1=C[C@@]2(CC)CCCN3CCc4c(n1c1ccccc41)[C@H]32`, the outcome was “inactive”. In the case of `Cc1cnc(Nc2ccc(OCCN3CCCC3)cc2)nc1Nc1cccc(S(=O)(=O)NC(C)(C)C)c1`, the outcome is reported as “inactive”. With `CC[C@H](Nc1ncnc2nc[nH]c12)c1nc2cccc(F)c2c(=O)n1-c1ccccc1` the outcome was “inactive”. For `COc1cc(Oc2ccnc3cc(OC)c(OC)cc23)ccc1NC(=O)NC(C)c1nccs1` (stereo unspecified), the outcome was “inactive”. For `COc1ccc(-c2ccc3c(N4CCOCC4)nc(N4C[C@@H](C)O[C@@H](C)C4)nc3n2)cc1CO`, the outcome was “inactive”. For `Cc1cc(C=c2sc3nc4ccccc4n3c2=O)c(C)n1-c1ccccc1`, the outcome was “inactive”. In the case of `CC(C)c1onc(-c2c(Cl)cccc2Cl)c1COc1ccc(/C=C/c2cccc(C(=O)O)c2)c(Cl)c1`, the outcome is reported as “inactive”. With `Cc1ccc(-n2nc(C(C)(C)C)cc2NC(=O)Nc2ccc(OCCN3CCOCC3)c3ccccc23)cc1` the outcome was “inactive”. For `Nc1nccc(-c2ccc3noc(-c4ccc(Cl)cc4)c3c2)n1`, the outcome was “inactive”. For `CCCCCCCc1ccc(CCc2cccc(O)c2C(=O)O)cc1`, the outcome was “inactive”. For `C[C@]12CC[C@H](O)CC1=CC[C@@H]1[C@H]2CC[C@]2(C)C(c3cccnc3)=CC[C@H]12`, the outcome was “inactive”. In the case of `Cn1cc(-c2ccc3nnc(C(F)(F)c4ccc5ncccc5c4)n3n2)cn1`, the outcome is reported as “inactive”. With `CN(C(=O)c1ccc(F)cc1C(F)(F)F)C1CCN(c2nnc(-c3ccnn3C)c3ccccc23)CC1` the outcome was “inactive”. In the case of `Cc1cc2c(F)c(Oc3ncnn4cc(OC[C@@H](C)O)c(C)c34)ccc2[nH]1`, the outcome is reported as “inactive”. With `C[C@]1(c2nc3c(C(N)=O)cccc3[nH]2)CCCN1` the outcome was “inactive”. For `OCCn1cc(-c2cnc3nnn(Cc4ccc5ncccc5c4)c3n2)cn1`, the outcome was “inactive”. For `Oc1cccc(-c2nc(N3CCOCC3)c3oc4ncccc4c3n2)c1`, the outcome was “inactive”. With `O=C(C1CC1)N1CC[C@@H](Cn2c(-c3ccc(-c4ccc5occc5c4)cc3)nc3cnccc32)C1` the outcome was “inactive”. For `COc1ccc(-c2c(-c3ccc(O)cc3O)n[nH]c2C)cc1`, the outcome was “inactive”. For `COc1nc(-c2ccc3c(c2)OCO3)n(-c2ccc(NC(=O)CSc3ccccc3)cc2)n1`, the outcome was “inactive”.

Reference: PubChem BioAssay (NCATS)
